PI5P4Ka inh: PI5P4K alpha (human) kinase inhibition | actives 1.2% (n = 330,000) | PI5P4Kalpha enzyme, ADP-Glo luminescence, 60 min; hits give low values | max response, % | P48426 | AID 652105; active = max response of -50% or lower; inconclusive = between -30% and -50%; inactive = -30% or higher; note: value at the top dose of about 77 µM
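Compounds were pin-transferred onto PI5P4Kalpha and substrate in HEPES pH 7.4 buffer with EGTA, CHAPS and 5% DMSO. ATP (5 microM final) started the reaction, which ran 60 minutes at room temperature before ADP-Glo detection.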
USP2a inh: blocks human ubiquitin-specific protease USP2a; O75604; Potency, µM (top dose mostly 38.3 µM), for the others: at the top dose activity change, negative = inhibition, hits mostly inhibitors; USP2 core, Ub-CHOP2 coupled fluorogenic reporter, 485/531; actives 0.01% (n = 330,000); AID 463254;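 note: potency is the fitted concentration of half-maximal effect; plate controls were DMSO wells for no effect and full inhibition by NEM control for full effect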
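Deubiquitinase activity read as fluorescence (485/531 nm) after Ub-CHOP2 cleavage activates the enterokinase reporter on its substrate; USP2 core 10nM, Ub-CHOP2 and substrate 25nM each, 30min compound preincubation then 60min RT; data normalized to NEM, curves fitted.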
PLK1 PBD inh: inhibitors of human PLK1 polo-box domain binding | Plk1 PBD binding of FITC phosphopeptide, fluorescence polarization | Potency, µM, without a hit: max response, negative = inhibition, most hits filed as inhibitors | actives 2.8% (n = 360,000) | AID 720504; note: potency is the fitted concentration of half-maximal effect; series mostly up to about 57 µM; nearly all actives have a fitted effect of over 65% in size
WRN inhibitor: blocks human WRN helicase; WRN helicase unwinding, fluorescent forked duplex, kinetic; Q14191; actives 0.46% (n = 360,000); Potency, µM (highest dose often 114 µM), for inactives: top-dose activity change, negative = inhibition, most hits filed as inhibitors; note: potency is the fitted concentration of half-maximal effect; nearly all actives have a fitted effect of over 55% in size
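WRN at 20 nM final preincubated with compound 15 min at room temperature; reaction started with 100 nM fluorophore/quencher forked duplex oligonucleotide and 2 mM ATP final. Unwinding followed kinetically by red fluorescence (ex 525, em 598 nm).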
USP1-UAF1 inh: blocks the human USP1/UAF1 deubiquitinase complex; actives 0.23% (n = 390,000); recombinant USP1/UAF1, Ub-Rhodamine cleavage fluorescence; O94782; Potency, µM (highest dose often 57.1 µM), for inactives: at the highest dose activity change, negative = inhibition, hits mostly inhibitors; note: potency is the fitted concentration of half-maximal effect; nearly all actives have a fitted effect of over 60% in size
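Step one: compound is pinned into 1nM USP1/UAF1 in HEPES pH 7.8 buffer with TCEP. Step two: 15 min room-temperature incubation. Step three: Ub-Rho (150nM final) starts cleavage, tracked by fluorescence over six one-minute reads.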
* = called active by the depositor; ! = a repeat was not active; [ ] = remark or other dose. Shown are actives, neighbours in structure and some others; about 3.3% of the full set was active somewhere. Unless noted, calls come from the whole dose curve; as a rule, active = well fitted curve in the direction sought with a large enough effect; inconclusive = small, poorly fitted or top-dose-only effect, or another doubt; inactive = no such curve, though single readings can be large; an effect the other way counts as inactive or inconclusive. Unless noted, % is set by controls: 0 for no effect and ±100 for the full control effect.

For COC(=O)c1nn(-c2ccc(OC)cc2)c(=O)c2c(N)sc(C)c12 the results were PI5P4Ka inh -23, USP2a inh 6%, PLK1 PBD inh 24µM*, WRN inhibitor -11% and USP1-UAF1 inh -22%.
`CC1(C)CC(=O)c2cc(N=C/C(C(=O)c3ccccc3)=C(\O)c3ccccc3)c(=O)oc2C1` gave PI5P4Ka inh inconclusive, USP2a inh -1%, PLK1 PBD inh 24µM*, WRN inhibitor 0% and USP1-UAF1 inh -12%.
CCn1c(C)cc(/C=C2/SC(=S)NC2=O)c1C was read as PI5P4Ka inh -7, USP2a inh 1%, PLK1 PBD inh -1%, WRN inhibitor -25% and USP1-UAF1 inh -7%.
For COC(=O)/C=C1\SC(=NC(=O)c2ccc(OC)cc2)NC1=O the results were PI5P4Ka inh -1, USP2a inh 2%, PLK1 PBD inh -12%, WRN inhibitor -23% and USP1-UAF1 inh -27%.
`S=c1nc(-c2cc(Cl)ccc2Cl)[nH][nH]1` gave PI5P4Ka inh -64*, USP2a inh 5%, PLK1 PBD inh 15µM*, WRN inhibitor -22% and USP1-UAF1 inh -17%.
Screening Cc1ccc(/C(=N/Nc2nc3ccccc3s2)C2=C(O)c3ccccc3C2=O)cc1 returned PI5P4Ka inh -81*, USP2a inh -3%, PLK1 PBD inh inconclusive, WRN inhibitor -1% and USP1-UAF1 inh -23%.
Screening O=C1NCCN1c1ncc([N+](=O)[O-])s1 returned PI5P4Ka inh 1, USP2a inh 2%, PLK1 PBD inh 13%, WRN inhibitor 6% and USP1-UAF1 inh 2%.
For COc1ccc(OC)c(NC(=O)CCCOc2cc(=O)n(C)c3ccccc23)c1 the results were USP1-UAF1 inh -7%.
`COc1ccc(N2C(=O)C(Cl)=C(Nc3ccccc3O)C2=O)cc1` gave PI5P4Ka inh -24, USP2a inh 5%, PLK1 PBD inh 12µM*, WRN inhibitor -24% and USP1-UAF1 inh -3%.
CCc1nc2ccc(C(=O)N3CCN(c4cccc(OC)c4)CC3)cc2nc1CC was read as PI5P4Ka inh 9, USP2a inh 0%, PLK1 PBD inh -4%, WRN inhibitor -5% and USP1-UAF1 inh -24%.
N#Cc1c2c(c(=S)n(-c3ccccc3)c1N)CCCC2 was read as PI5P4Ka inh -26, USP2a inh 0%, PLK1 PBD inh 2.7µM*, WRN inhibitor -28% and USP1-UAF1 inh inconclusive.
`Cc1ccccc1Cn1cc(S(=O)(=O)c2ccc(F)cc2)c(=O)c2cc3c(cc21)OCO3` gave USP1-UAF1 inh -20%.
Screening NCCNC(=O)c1ncsc1-c1cccc(F)c1 returned PI5P4Ka inh -3, PLK1 PBD inh -14%, WRN inhibitor -13% and USP1-UAF1 inh 18%.
COc1ccc(NC(=O)CC2C(=O)N(c3ccc(C)cc3)C(=O)N2Cc2cccnc2)cc1 (stereo unspecified) was read as USP1-UAF1 inh -9%.
Screening COc1cccc(NC(=S)Nc2ccc(F)cc2)c1 returned PI5P4Ka inh -9, USP2a inh 0%, PLK1 PBD inh -16%, WRN inhibitor 21% and USP1-UAF1 inh -9%.
Screening Cc1oc2ccc(O)c(CN3CCCCCC3)c2c1C(=O)Nc1cccc(Cl)c1C returned USP1-UAF1 inh -12%.
For Cc1nnc(NC(=O)CSc2nnc(CCc3nc4ccccc4[nH]3)n2C)s1 the results were PI5P4Ka inh 1, USP2a inh -3%, PLK1 PBD inh -16%, WRN inhibitor -5% and USP1-UAF1 inh -3%.
Screening C=CCSc1nc2ccsc2c(=O)n1-c1cccnc1 returned PI5P4Ka inh -5, USP2a inh 5%, PLK1 PBD inh 27µM*, WRN inhibitor 12%[57.1 µM] and USP1-UAF1 inh 1%.
C=C1C[C@@]23CCC4[C@@](C)(CCC[C@@]4(C)C(=O)O)C2CC[C@]1(O)C3 (stereo partly specified) was read as PI5P4Ka inh -2, USP2a inh -1%, PLK1 PBD inh -10%, WRN inhibitor 4% and USP1-UAF1 inh -18%.
Screening Cc1ccc(CNC(=O)CSCc2cccc(F)c2)cc1 returned PI5P4Ka inh -8, USP2a inh 3%, PLK1 PBD inh 21µM*, WRN inhibitor -4% and USP1-UAF1 inh -5%.
`COc1cc(/C=N/Nc2nc3ccccc3s2)cc([N+](=O)[O-])c1O` gave PI5P4Ka inh -51*, USP2a inh 4%, PLK1 PBD inh -29%, WRN inhibitor inconclusive and USP1-UAF1 inh -25%.
For COC(=O)c1cc(S(=O)(=O)NCCN2CCN(c3ccccc3F)CC2)c[nH]1 the results were PI5P4Ka inh 1, USP2a inh 1%, PLK1 PBD inh 21µM*, WRN inhibitor 0% and USP1-UAF1 inh -28%.
O=C1N/C(=N/Nc2ccccc2)S/C1=C\c1ccccc1 was read as PI5P4Ka inh inconclusive, USP2a inh -8%, PLK1 PBD inh 21µM*, WRN inhibitor -19% and USP1-UAF1 inh -11%.
O=C(NCCc1nnc2ccc(NCc3ccc(F)cc3)nn12)c1ccccc1 was read as PI5P4Ka inh -2, USP2a inh 7%, PLK1 PBD inh -5%, WRN inhibitor -6% and USP1-UAF1 inh -14%.
Screening O=C(NCc1ccccc1)C1CCN(C(=O)c2cnn(-c3ccccc3)c2-n2cccc2)CC1 returned USP1-UAF1 inh -22%.
For CCOC(=O)C1CCCN(c2c(NCCCN(CC)c3cccc(C)c3)c(=O)c2=O)C1 (stereo unspecified) the results were PI5P4Ka inh -3, USP2a inh 1%, PLK1 PBD inh 24µM*, WRN inhibitor 7% and USP1-UAF1 inh -9%.
COc1ccccc1N1CCN(C(=O)Cn2ncc3c2-c2cc(C)ccc2OC3)CC1 was read as USP1-UAF1 inh 2%.
Cc1ccc(NC(=O)COc2cccc(/C=C3\SC(=S)N(CCC(=O)O)C3=O)c2)cc1Cl was read as PI5P4Ka inh 1, USP2a inh -6%, PLK1 PBD inh 19µM*, WRN inhibitor -15%[11.6 µM] and USP1-UAF1 inh inconclusive.
NS(=O)(=O)c1ccc(NC(=S)N2CCN(c3cccc(Cl)c3)CC2)cc1 was read as PI5P4Ka inh 7, USP2a inh 0%, PLK1 PBD inh 17µM*, WRN inhibitor -6% and USP1-UAF1 inh -23%.
`O=C(O)c1cccc(NC(=S)N/N=C/c2ccccc2OCc2ccc(Br)cc2)c1` gave PI5P4Ka inh -65*, USP2a inh 3%, PLK1 PBD inh 24µM*, WRN inhibitor -4%[11.6 µM] and USP1-UAF1 inh inconclusive.
For Cc1cc(Cl)nc2c(C(C)C)cccc12 the results were PI5P4Ka inh -12, USP2a inh 10%, PLK1 PBD inh 17µM*, WRN inhibitor 10% and USP1-UAF1 inh -25%.
For O=C(O)c1ccc(NC2=C(Cl)C(=O)c3ccccc3C2=O)cc1 the results were PI5P4Ka inh -19, USP2a inh 5%, PLK1 PBD inh 5.3µM*, WRN inhibitor -2% and USP1-UAF1 inh -25%.
Screening CCOc1ccc(/C=C2\SC(=O)N(c3ccc(O)cc3)C2=O)cc1OC returned PI5P4Ka inh -1, USP2a inh 0%, PLK1 PBD inh -11%, WRN inhibitor -4% and USP1-UAF1 inh 2%.

Screens as filed in PubChem BioAssay.
